# Data reported in the supplement of paper PMC11001985.
# A number with no mark means an inactive call.
# Target: WLS (lysine site: K217) (UniProt Q5T9L3)
# Experiment: lysine labeling ratio R10:1 (500 µM / 50 µM probe), SILAC-ABPP in living cells; higher = lower intrinsic lysine reactivity toward the probe, active = 2 or less
# Conditions: HeLa; probe concentrations 500 vs 50 µM
# Protocol: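 Living HeLa cells (SILAC light/heavy) in PBS at room temperature were labeled with 50 µM versus 500 µM of the lysine-reactive, reductant-cleavable probe OPA-S-S-alkyne (SILAC labeling time not stated). Probe-modified peptides were CuAAC-biotinylated, captured on neutravidin and eluted with DTT/IAA, then quantified by LC-MS/MS. R = median peptide ratio per lysine (500/50 µM), combined over 3 forward and 3 reverse SILAC replicates. Ratios are capped at 20; R < 2 = hyper-reactive.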
# WLS (lysine site: K217), sequence (Q5T9L3 whole entry): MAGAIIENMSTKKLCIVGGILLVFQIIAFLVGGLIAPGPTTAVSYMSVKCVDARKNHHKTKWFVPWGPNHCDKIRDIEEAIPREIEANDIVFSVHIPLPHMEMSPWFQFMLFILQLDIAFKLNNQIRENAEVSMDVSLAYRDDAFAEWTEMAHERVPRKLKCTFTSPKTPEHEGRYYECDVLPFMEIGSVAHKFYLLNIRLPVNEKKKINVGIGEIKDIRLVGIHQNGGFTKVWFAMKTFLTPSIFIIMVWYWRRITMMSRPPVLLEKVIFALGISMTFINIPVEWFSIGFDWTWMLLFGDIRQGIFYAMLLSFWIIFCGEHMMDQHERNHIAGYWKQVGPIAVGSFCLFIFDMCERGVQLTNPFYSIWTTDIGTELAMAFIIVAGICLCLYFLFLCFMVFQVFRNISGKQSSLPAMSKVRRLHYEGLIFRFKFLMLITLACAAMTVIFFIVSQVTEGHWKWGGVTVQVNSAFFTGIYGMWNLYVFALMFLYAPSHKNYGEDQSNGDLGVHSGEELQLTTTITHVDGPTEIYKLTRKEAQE
row,SMILES,lysine labeling ratio R10:1
1,C#CCNC(=O)CCSSCCC(=O)NCCc1ccc(C=O)c(C=O)c1,2.13
